In the OligoGym collection one finds sensor-assay potency score (higher = more potent) data, which are given here for 40 sequences.
Also: reference of the scale not given here.

In one assay the target is CMIP. In words: pooled miR-30 sensor sort-seq; sequence = guide strand. Particulars: shRNA.
Sequence TTGTATTCCAGCATCAAGCACA displayed a sensor-assay potency score (higher = more potent) of -0.524.
Same read-out and setting: to TTTTTTGGTCTTGTAACAGGAG belongs -0.0686; to TTGGGTGTCGTTGTTGTCGATG, -0.39; to TCGATGACCACCATGGACCGGG, -0.357.
Same read-out and setting: to TTCGAGGTGAGGATCTTGCTGA belongs 0.014.
The same measure, in the same setting: to TAAACTGCAGAGACTCTTCATG belongs 0.214; to TTGGAGGGCAGTGTTAGCCTGG, -0.584.
The sequence TTGCTGAGAAAGGTCCGCGGGT yielded a sensor-assay potency score (higher = more potent) of -0.793.
In turn, TTCAAGACAACTTCCCAGCGGC came in with a sensor-assay potency score (higher = more potent) of -0.119.

The next assay addresses CMPK1. The description is as above. Particulars: shRNA.
In the case of TACAACTTTGTACAAGTTGTAG, the sensor-assay potency score (higher = more potent) was -1.32.
The same measure, in the same setting: the same measure for TCAACTGGTACAATCTTTCCTT: 0.503.
On to TTTACCAAACACATTGTGCAAG, for which the sensor-assay potency score (higher = more potent) was -0.707.
On the same count and under the same terms, the same measure for TTGTTTACCAAACACATTGTGC: -0.615; for TACATCTGCCTTCCCATCCATG: -0.919; for ATAAACACTAAAATGCTCCTAA: 0.491.
Same read-out and setting: to TATCTCAACTGGTACAATCTTT belongs -0.621; to TTAATAAACACTAAAATGCTCC, -0.407; to TTAAGTTTTCTCATCTTTCTAC, 0.568.
The sequence TATTCTTCTGAGCATTGGCAGC showed a sensor-assay potency score (higher = more potent) of -1.31.
Sequence TTAGAAGCATCTATTTTCTTGA came in with a sensor-assay potency score (higher = more potent) of 0.0499.

The target of another assay is CMPK2. The description is as above. Particulars: shRNA.
For TCAAGTTCTGCTTCTTCCCTGG, the sensor-assay potency score (higher = more potent) turned out to be 0.42.
Still for that read-out and setting: the same measure for TGACTTTAAGAGGACAGCCTTA: -1.08.
For the sequence TTTTGGGCACTGGTCGACCAGG, the sensor-assay potency score (higher = more potent) is -1.61.
Still for that read-out and setting: the same measure for TAATACCGTCTGCAGGACCTTT: -1.41; for TTCTTCCCTGGTCTTCTCCATG: -1.63.
Regarding TTTCAAACAACATCTAATCTAG, the sensor-assay potency score (higher = more potent) is -0.108.
The same measure, in the same setting: the same measure for TACCTGTCTACAATCACAGGAG: 0.285.
In the case of TTGACGAAACACACTGTTGGCC, the sensor-assay potency score (higher = more potent) is -0.221.
On to TTTGACGAAACACACTGTTGGC, for which the sensor-assay potency score (higher = more potent) was -0.342.
Same read-out and setting: the same measure for TGGTAGGACATTTCTACCTTTT: -1.68; for TTCATCATCAAAGATCTTCCTC: 0.515.
TCCTTCGATGGCAACAACCTGG displayed a sensor-assay potency score (higher = more potent) of -1.1.

The next assay addresses CMYA5. The assay is described as above. Particulars: shRNA.
In turn, TTAACATCTGGTCACTTCTTGC returned a sensor-assay potency score (higher = more potent) of -0.814.
The same measure, in the same setting: to TAATACTAGATTTCCTTCCTGA belongs 0.791; to TTACTTCTTGATCATCTTGTGG, -0.871; to TGAATCAATGACATCTTCCTTG, 0.597.
The same measure, in the same setting: the same measure for TTCACTTTCTTCCTGATCGATT: -0.264; for TTTCTAACACTAGATTTCCTTC: -0.717.
Consider TACTTCTTGATCATCTTGTGGC, for which the sensor-assay potency score (higher = more potent) was found to be 0.514.
On the same count and under the same terms, the same measure for TTTTTCTTCACTGTGATCTGGC: 0.846.
